In the library only some 3.1% were active in any assay of this set; here they are far more common.
Statin myotox sup: suppression of simvastatin myotoxicity | C2C12 myotubes + simvastatin, ATP luminescence, 48 h; scaled: DMSO 0, geranylgeraniol control 100 | rescue of ATP level, % at 7.49 µM | 0.78% of 330,000 active;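 active means mean ATP rescue above about 67%, or every replicate alone reaching that limit, limit read from the data, passing the limit was not always enough; inconclusive means no clear call, values can overlap the other calls; inactive means mean under the limit and some replicate under it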;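 further: myotubes were challenged with 10 µM simvastatin during compound exposure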
INS-1E GSIS act: GLuc luminescence reporter in INS-1E cells, primary screen for activators of glucose-dependent secretion of insulin; INS-1E GLuc reporter insulin secretion, 2-3 h; 0.61% of 370,000 active; activation, % at 16.6 µM;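 active means lowest replicate activation of at least 40%, so every replicate reaches that level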
EWS-Fli inh: EWS/Fli transcriptional activity inhibition | inhibition, % at 12.6 µM | 0.67% of 350,000 active | AID 651661 | A673 NR0B1-luciferase reporter, viability-normalised;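 active means mean inhibition of at least 50% after viability correction, with every replicate also passing that limit; inconclusive means mean reaches 50% but only one of two replicates passes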;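 further: firefly luciferase signal divided by Alamar Blue viability fluorescence both relative to DMSO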
HIV Env fusion: blocks HIV Env-driven cell-cell fusion; AID 651610; HeLa-JRFL Env/CEM21 cell fusion, luciferase; 1.1% of 360,000 active; inhibition, % at 12.3 µM;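 active means mean replicate inhibition score of at least 50 and every replicate individually at or above 50; inconclusive means only one of the two criteria met; inactive means mean below 50 and not all replicates reaching 50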
PAX8 reporter: inhibitors of PAX8 transcriptional activity in RMG-I cells; inhibition, % at 12.6 µM; 1.2% of 360,000 active; AID 652154; RMG-I TPO-luciferase reporter, SteadyGlo, 24 h;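 active means mean replicate inhibition at least 60% with every replicate also reaching 60%; inconclusive means only one of the two criteria is met; inactive means mean below 60% and not all replicates reaching 60%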;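 further: luciferase light reporting Pax8 driven TPO promoter activity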
miR122 inh: blocks miR-122 activity in Huh7 sensor cells; Huh7 miR-122 Renilla luciferase sensor, 48 h; neutral wells = 0, positive control = 100; activation (reporter increase), % at 12.5 µM; 0.3% of 340,000 active;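 active means mean replicate activation score at least 90 and every replicate individually at or above 90; inconclusive means only one of the two criteria met; inactive means neither criterion met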;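 further: higher luciferase means less miR-122 activity so hits act as miR-122 inhibitors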
Numbers stand for hits; i = inactive; ? = inconclusive; nt = no result given; [ ] = another dose, or the depositor's remark.

SMILES	Statin myotox sup	INS-1E GSIS act	EWS-Fli inh	HIV Env fusion	PAX8 reporter	miR122 inh
COc1ccc(C(=O)/C=C2/C(=O)Nc3ccccc32)cc1	i	i	i	i	i	i
C[C@H](CO)N1C[C@H](C)[C@@H](CN(C)Cc2ccccc2)Oc2c(NC(=O)Nc3ccccc3)cccc2C1=O	i	i	i	i	i	i
CO[C@H](C(=O)N(C)C[C@@H]1OCc2ccccc2-c2c(n(C)c3ccccc23)C(=O)N([C@@H](C)CO)C[C@@H]1C)c1ccccc1	i	i	i	i	i	nt
CC1CCCN(c2ccc([N+](=O)[O-])cc2C(=O)c2ccccc2)C1 (configuration not stated)	nt	i	59	i	i	nt
O=C(CSc1nc(-c2ccco2)cc(C(F)(F)F)n1)N1CCSCC1	86	nt	nt	nt	nt	i
C[C@H](CO)N1C[C@H](C)[C@H](CN(C)C(=O)Nc2cccc3ccccc23)OCCCC[C@H](C)Oc2ccc(NS(=O)(=O)c3ccc(Cl)cc3)cc2C1=O	135.2	i	i	i	i	i
Cc1noc(C)c1S(=O)(=O)Nc1ccc2c(c1)C(=O)N([C@@H](C)CO)C[C@H](C)[C@@H](CN(C)Cc1ccc(C(=O)O)cc1)O2	i	i	i	nt	nt	i
CC(C)NC(=O)N(C)C[C@@H]1Oc2ncc(-c3ccccc3)cc2C(=O)N([C@H](C)CO)C[C@@H]1C	i	i	i	i	nt	i
CC(=O)Oc1cccc(C(=O)Nc2ccccc2C(=O)N2CCCC2)c1	i	i	i	i	i	i
Cc1noc(C)c1S(=O)(=O)Nc1ccc2c(c1)C(=O)N([C@@H](C)CO)C[C@H](C)[C@@H](CN(C)C(=O)Nc1ccc(C(F)(F)F)cc1)OCCCC[C@H](C)O2	nt	i	i	57[16.7 µM]	107	i
CO[C@@H]1CN(C)C(=O)c2ccc(NC(C)=O)cc2OC[C@H](C)N(C(=O)CC2CC2)C[C@H]1C	i	i	i	i	i	i
CCCN1C[C@@H](C)[C@@H](OC)CN(C)C(=O)c2cc(NC(=O)CC)ccc2OC[C@H]1C	i	i	i	nt	nt	i
COc1ccc(S(=O)(=O)N2CCN(C(=O)c3sccc3-c3ccccc3)CC2)cc1	i	i	i	i	i	i
Cc1ccc(N(CC(=O)NCCc2ccccc2)C(=O)c2csnn2)cc1	i	i	i	i	i	nt
C[C@@H]1CCCCO[C@@H](CN(C)Cc2ccncc2)[C@H](C)CN([C@@H](C)CO)C(=O)c2cc(NC(=O)Nc3ccc(C(F)(F)F)cc3)ccc2O1	nt	i	i	i	93.4	i
O=C(C[C@H]1CC[C@H]2[C@@H](COC[C@@H](O)CN2C(=O)Nc2ccc(F)cc2)O1)NCCc1ccccc1	i	i	i	i	i	i
C[C@@H]1CN([C@H](C)CO)C(=O)c2cc(C3=CCCC3)cnc2O[C@@H]1CN(C)Cc1cccnc1	i	i	i	i	nt	nt
CC1(Cc2ccc3c(c2)OCO3)C(=O)Nc2ccc(-c3cccc(C(F)(F)F)c3)cc21 (configuration not stated)	i	nt	i	i	i	i
Oc1ccc(C[C@H]2CN([C@@H](Cc3ccccc3)CN3CCCC3CN3C(=S)NC[C@@H]3Cc3ccccc3)C(=S)N2CC2CCCCC2)cc1 (some centres not stated)	nt	i	i	i	i	nt
Cc1nc2c(-c3ccc(F)cc3)c(C)nn2c(C)c1CCC(=O)N1CCN(c2ccc(F)cc2)CC1	i	i	i	56	i	i
CCN(Cc1ccccc1)C(=O)c1[nH]c2ccc(OC)cc2c1C	i	i	i	i	i	125
CCOC(=O)c1c(NC(=O)CSc2nnnn2C)sc(C)c1-c1ccc(C)cc1	i	i	nt	81.1	nt	i
O=C(CCS(=O)(=O)c1ccc(F)cc1)Nc1nc(-c2ccccn2)cs1	i	nt	i	i	84	i
COCC(=O)N(C)C[C@@H]1Oc2ncc(-c3ccccc3OC)cc2C(=O)N([C@@H](C)CO)C[C@H]1C	i	i	i	i	nt	i
COc1ccc(C(C(=O)NC(C)(C)C)N(CCC(C)C)C(=O)CCC(=O)Nc2cc(C)on2)cc1 (configuration not stated)	i	i	i	69	i	i
Cc1noc(C)c1NC(=O)Nc1ccc2c(c1)CC(=O)N([C@@H](C)CO)C[C@H](C)[C@@H](CN(C)Cc1ccc(Cl)c(Cl)c1)O2	i	i	i	nt	i	109[16.7 µM]
C[C@@H]1CCCCO[C@@H](CN(C)S(=O)(=O)c2ccc(Cl)cc2)[C@H](C)CN([C@@H](C)CO)C(=O)c2cc(NS(=O)(=O)c3ccc(Cl)cc3)ccc2O1	nt	i	i	i	78	i
